# Source: PubChem
# The list is not random: actives were taken first. Their share in the collection is about 11%.
# IMPase inh = IMPase inhibition in cells | P97697 | inhibition (IP1 accumulation), % at 46.1 µM | 120,000 tested, under 10 active | AID 901 | CHO-M1 cells, IP1 accumulation, HTRF TR-FRET ratio; active = well fitted curve in the direction sought with a large enough effect in the signal ratio, not every such curve was filed as active; inconclusive = small, poorly fitted or top-dose-only effect, or a change in a side signal; inactive = no such curve, though single readings can be large or run the other way; the % refers to the signal ratio;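 also: cells stimulated with carbachol in lithium chloride buffer; plate controls were DMSO basal wells for no effect and reference inhibitor wells for full effect; higher means more IMPase inhibition seen as more IP1 and lower FRET ratio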
# Target sequence (P97697 whole entry, looked up): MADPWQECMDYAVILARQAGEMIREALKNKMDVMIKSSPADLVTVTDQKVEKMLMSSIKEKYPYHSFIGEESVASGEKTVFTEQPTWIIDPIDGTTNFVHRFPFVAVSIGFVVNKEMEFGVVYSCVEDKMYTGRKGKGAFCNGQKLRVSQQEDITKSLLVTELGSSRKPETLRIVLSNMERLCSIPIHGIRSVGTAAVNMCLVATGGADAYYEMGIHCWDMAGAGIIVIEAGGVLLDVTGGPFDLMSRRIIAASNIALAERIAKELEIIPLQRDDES
#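 CHO-M1 cells (CHO stably expressing M1 receptor), compound up to 46 uM final, stimulated with carbachol (50 uM as added) in buffer with 50mM LiCl, pH 7.4, 30 min at 37C. Cytosolic IP1 read by TR-FRET; AC50 from Hill fits.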
# IMPase Li cell = cell-permeable IMPase inhibitors with lithium potentiation; CHO-M1 cells, IP1 TR-FRET (IP-One), carbachol + lithium; Potency, µM (titrated, usually from 59.4 µM), for the others: at the highest dose activity, negative = IMPase inhibition, hits mostly inhibitors; 210,000 tested, 0.35% active; AID 1457;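 also: IP1 builds up when IMPase is blocked and the TR-FRET signal falls; potency is read from the fitted curve at half-maximal effect; plate controls were basal vehicle for no effect and high inhibitor control for full effect; nearly all actives have a fitted effect of over 50% in size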
#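 Steps: plate 2000 CHO-M1 cells per well and culture 16–30 h; add compound and lithium; incubate 30 min, 37C; add d2-IP1 tracer and Eu cryptate anti-IP1 antibody in lysis buffer; read after 10 min at room temperature.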
# 12-hLO inh = blocks human 12-lipoxygenase activity; 150,000 tested, 0.12% active; Potency, µM (top dose mostly 57.1 µM), for the others: top-dose activity change, negative = inhibition, most hits filed as inhibitors; purified 12-hLO, xylenol orange hydroperoxide absorbance; P18054; AID 1452; also: potency is read from the fitted curve at half-maximal effect; nearly all actives have a fitted effect of over 55% in size
#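 Purified human 12hLO (150 nM), preincubated 15 min with compound, then 40 uM arachidonic acid for 30 min, room temperature, Hepes pH 7.0 with 0.01% Triton X-100. Hydroperoxide detected by ferrous iron/xylenol orange; 573/405 nm absorbance ratio gives reaction progress.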
# PNC inhibitor = perinucleolar compartment assembly inhibition. PC3M PTB-GFP, PNC prevalence imaging, 16 h; hits give low values. activity change (PNC), negative = inhibition, % at 10 µM. 140,000 tested, 3.1% active. AID 2417;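 active = readout at or below -70, meaning at least 70% loss of cells showing the perinucleolar compartment, a nuclear body marking cancer cells; inconclusive = readout between -30 and a set limit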;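 also: plate controls were DMSO wells for no effect and camptothecin positive control wells for full effect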
#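 Read-out is percentage of cells bearing a perinucleolar compartment, from automated 20x imaging of fixed, Hoechst-stained PC3M PTB-GFP cells. Cells were seeded 4 h, then exposed 16 h to compound (23 nl of library stock) in duplicate plates.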
# HPGD block = inhibitors of human 15-hydroxyprostaglandin dehydrogenase (HPGD); 150,000 tested, 4.3% active; P15428; purified HPGD, NADH fluorescence kinetic, PGE2 substrate; Potency, µM, without a hit: top-dose activity change, negative = inhibition, usual class: inhibitors; active = well fitted inhibition curve with a large enough effect, not every such curve was filed as active; inconclusive = small, poorly fitted or top-dose-only effect, or another doubt; inactive = no such curve, though single readings can be large or run the other way; also: potency is read from the fitted curve at half-maximal effect
#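 NADH formation kinetics: reaction with 30 uM PGE2 and 1 mM NAD+ (final), 20 nM enzyme, Tris-HCl pH 8 with Tween 20, after 15 min compound preincubation at room temperature. Fluorescence change, last versus first of five reads.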
# ALDH1A1 inh = inhibitors of human aldehyde dehydrogenase 1A1. P00352. Purified ALDH1A1, NADH fluorescence, propionaldehyde substrate. Potency, µM (titrated, usually from 75.3 µM), for the others: top-dose activity, negative = inhibition, actives largely listed as inhibitors. 220,000 tested, 7.3% active. AID 1030; active = well fitted inhibition curve with a large enough effect, not every such curve was filed as active; inconclusive = small, poorly fitted or top-dose-only effect, or another doubt; inactive = no such curve, though single readings can be large or run the other way;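 also: potency is read from the fitted curve at half-maximal effect; plate controls were no enzyme wells and a reference inhibitor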
# Target sequence (P00352 whole entry, looked up): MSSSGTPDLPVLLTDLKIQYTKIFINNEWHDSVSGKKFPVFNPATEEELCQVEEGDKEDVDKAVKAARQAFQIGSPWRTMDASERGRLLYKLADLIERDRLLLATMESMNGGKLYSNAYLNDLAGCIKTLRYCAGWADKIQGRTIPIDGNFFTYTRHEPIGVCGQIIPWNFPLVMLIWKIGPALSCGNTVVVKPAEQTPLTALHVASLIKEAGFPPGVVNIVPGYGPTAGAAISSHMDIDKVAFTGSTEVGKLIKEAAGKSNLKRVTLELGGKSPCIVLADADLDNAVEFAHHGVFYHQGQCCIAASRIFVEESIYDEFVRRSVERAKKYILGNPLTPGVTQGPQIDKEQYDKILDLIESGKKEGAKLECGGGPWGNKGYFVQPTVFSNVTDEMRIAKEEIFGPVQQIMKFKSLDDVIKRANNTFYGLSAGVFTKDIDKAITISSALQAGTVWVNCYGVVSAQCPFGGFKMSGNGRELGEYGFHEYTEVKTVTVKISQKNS
# Active calls of the source: *; ? = inconclusive; · = not tested or not shown; [ ] = dose if it differs, or a comment. Unless noted, calls follow the shape of the dose curve; as a rule, active = well fitted curve in the direction sought with a large enough effect; inconclusive = small, poorly fitted or top-dose-only effect, or another doubt; inactive = no such curve, though single readings can be large; an effect the other way counts as inactive or inconclusive. Unless noted, % is scaled to controls: 0 for no effect and ±100 for the full control effect.
SMILES,IMPase inh,IMPase Li cell,12-hLO inh,PNC inhibitor,HPGD block,ALDH1A1 inh
CCn1c(Cc2cccc3ccccc23)nnc1SCC(=O)Nc1nccs1,-2,3%,-2%,-100*,-16%,0%
O=c1c(-c2ccccc2)c(O)c2c(n1-c1ccccc1)CCCC2,·,9%,2%,30,-11%,-18%
OC(c1ccc(Cl)cc1)c1nnc(-c2ccccc2)o1 (stereo not drawn),-10,-4%[38.3 µM],-13%,-7,18µM*,0%
O=C(CSc1nnc(CN2CCOCC2)n1-c1ccccc1)N1CCc2ccccc21,28,-8%[38.3 µM],1%,-3,0%,7.9µM*
O=[N+]([O-])c1ccc(Cl)c(/C=N/n2c(-c3cccnc3)n[nH]c2=S)c1,-7,-5%,-1%,3,8.9µM*,7.9µM*
N#CCSc1nnc(COc2cccc3ccccc23)n1-c1cccc(Cl)c1,7,14%[38.3 µM],-9%,-80*,-5%,-7%
CCN1C(=O)[C@H]2[C@H]3[C@H](O)[C@H](O)C/C(=N/O[C@@H](C)c4cn([C@H]5COC[C@H]5O)nn4)[C@@H]3CC[C@@H]2C1=O,·,·,·,·,·,4%[13.5 µM]
Cc1cccc(NC(=O)c2cc(NC(=O)C3CCCCC3C(=O)O)ccc2Cl)n1 (stereo not drawn),5,20%[38.3 µM],0%,?,-11%,-13%
C=CCOn1c(=O)c(-c2ccc(OC)c(OC)c2)[n+]([O-])c2ccccc21,1,18%[38.3 µM],-8%,12,-28%,?
N[C@H]1[C@@H](C(=O)O)[C@H]2C=C[C@H]1C2,·,-1%,2%[11.4 µM],·,2%,0.5µM*
CCc1nn2c(=O)cc(COc3ccc(/C=C4\C(=N)N5N=C(C)SC5=NC4=O)cc3)nc2s1,·,-8%,·,·,·,8.9µM*
CCc1nc2sc3c(N4CCC(C)CC4)ncnc3c2c2c1CCCC2,2,·,·,·,·,·
CCCCC(O)(CCCC)C(=O)NN(C(=O)OCC)c1ccccc1,-3,14%,2%,8,2%,-11%
Cn1c(=O)cc(SCC(=O)NCCC2=CCCCC2)c2ccccc21,·,-5%,1%,-20,7.1µM*,?
COc1ccc(NC(=O)COc2ccc(C(=O)NC3CCCc4ccccc43)cc2OC)cc1 (stereo not drawn),·,-9%,9%,?,-14%,3%
CC(=O)Nc1c(O)[nH]c2ccccc12,0,7%,3%,-98*,-8%,13%
CC(C)C(=O)Nc1cccc(-c2cnc3ccccc3n2)c1,-7,30%[38.3 µM],-4%,-96*,-7%,-6%
COc1cc(/C=C2/S/C(=N/S(=O)(=O)c3ccccc3)NC2=O)c([N+](=O)[O-])cc1OC,-1,32%[38.3 µM],-12%,?,5µM*,-3%
CC(=O)c1c(C)[nH]c(C(=O)OCc2ccccc2)c1C,·,3%,-2%,69,-5%,11%
CCc1cccc2c(-c3ccccc3)c3c(nc12)OCC3,·,-11%,-4%,·,?,?
COc1cc(C=O)ccc1OCCCOc1ccccc1[N+](=O)[O-],·,4%,-7%,-26,20µM*,-15%
Cc1ccc(C(NC(=O)N2CCOCC2)=C(Cl)Cl)cc1F,-2,25%[38.3 µM],3%,5,-15%,0.11µM*
COc1ccc(-c2cc(-c3ccccc3O)[nH]n2)cc1OC,12,3%[38.3 µM],?,?,-16%,-2%
O=C(c1ccco1)N1CCC[C@@]2(CCN(c3ncccn3)C2)C1,·,6%,2%,·,-18%,?
Cn1c(=O)n(C)c2cc(N3CCCCC3)c(NC(=O)c3ccc(C(C)(C)C)cc3)cc21,0,·,·,·,·,·
SMILES,IMPase inh,IMPase Li cell,12-hLO inh,PNC inhibitor,HPGD block,ALDH1A1 inh
Cc1ccc(N(Cc2cc(=O)[nH]c3ccccc23)C(=O)c2ccco2)cc1,-3,44%[38.3 µM],-13%,?,-22%,?
CCc1nn2c(=O)c(S(=O)(=O)Nc3ccc(OC)c(Cl)c3)c(C)nc2s1,6,·,·,·,·,·
N#Cc1c(NC(=O)c2ccc(Cn3cc(Br)cn3)o2)sc2c1CCCCC2,7,3%[38.3 µM],0%,-8,-24%,?
COc1cc(NC(=O)CCN2CCN(Cc3ccccc3)CC2)cc(OC)c1,7,-11%[38.3 µM],-1%,-24,-6%,11µM*
Clc1ccc(OCCCn2cncn2)cc1Cl,-2,3%,-1%,-19,-7%,11µM*
O=C(COC(=O)c1ccc2c(c1Cl)C(=O)c1ccccc1C2=O)NC1CCCCC1,·,-5%,1%,19,6.3µM*,-8%
Cc1cccc(NC(=O)CN2C(=O)N/C(=C/c3ccc(-c4cccc(C(=O)O)c4C)o3)C2=O)c1,·,-11%,·,·,·,-1%
Cc1cc(F)c(Nc2ncnc3cc(OCc4ccccc4)ccc23)cc1O,·,-14%,-2%[0.00818 µM],·,-20%,-12%
CCC#CCOCC(=O)Nc1ccccc1,·,-4%,-3%,·,-12%,?
Nc1nc(SCc2ccc(Cl)cc2)[nH]c(=O)c1-c1ccccc1,6,14%,-4%,?,-6%,?
CC1(C)CC(=O)N(c2ccccc2)C1(C)O (stereo not drawn),-12,-15%[38.3 µM],2%,-86*,-13%,3%
C=CCn1c(SCC(=O)Nc2sc3c(c2C#N)CCC3)nnc1C1COc2ccccc2O1 (stereo not drawn),0,15%[38.3 µM],1%,?,-23%,?
O=C1C=CC(=O)c2c(O)c(Cl)c(Cl)c(O)c21,·,113%,?,·,?,1.3µM*
COc1ccc(-c2cc(C(=O)O)c3ccccc3n2)c(OC)c1,-3,0%[38.3 µM],-14%,32,-2%,-11%
CS(=O)(=O)N1N=C(c2ccccc2)CC1c1ccc2c(c1)OCO2 (stereo not drawn),·,14%,-2%,-27,-8%,2.4µM*
CC(C)c1ccc(NCCC(=O)c2ccc(Br)cc2)cc1,0,12%,1%,?,-8%,4µM*
COc1ccc(NC(=O)CCSc2ccc3ccccc3n2)cc1,·,-15%,-6%,?,-12%,?
COc1cc2c(cc1OC)[C@@H]1CC(=O)[C@@H](CC(C)C)CN1CC2,·,5%,3%,·,?,?
CN1CCN(C2=C(Cl)C(=O)N(c3ccc(Cl)c(Cl)c3)C2=O)CC1,-1,-14%[38.3 µM],?,38,-11%,25µM*
COC(=O)[C@@]1(Cc2ccc(F)cc2)[C@H]2c3cc(C(=O)N4CCCC4)n(CCc4c[nH]c5ccc(OC)cc45)c3C[C@H]2CN1C(=O)c1ccccc1,·,16%,0%,56,-15%,-10%
COC(=O)NC(/C(C(=O)OC)=C(\C)NCc1ccccc1)c1ccc(Cl)cc1 (stereo not drawn),·,·,·,·,·,-2%[13.5 µM]
Cc1cc2c(c(SCC(=O)NCCc3ccccc3)n1)C(=O)OC2,-1,-5%[38.3 µM],-2%,?,-13%,-18%
COc1ccccc1CNc1ncncc1-c1ccccc1OC,·,17%,·,·,·,1%
O=C(c1ccc(S(=O)(=O)c2ccccc2Cl)c([N+](=O)[O-])c1)N1CCCCCC1,10,9%,-6%,-105*,25µM*,?
C=CCOc1c(Cl)cc(CNc2ccc(C)c(Cl)c2)cc1OC,7,42%[38.3 µM],-12%,-92*,-13%,-6%
COCCNc1ncncc1-c1c(C)noc1C,·,-1%,·,·,·,6%
Cc1sc2ncnc(OCC(=O)NC(C)C(C)C)c2c1C (stereo not drawn),·,23%,·,·,·,0%
CC(C)C(=O)c1cn(CC(=O)NCC2CCCO2)c2ccccc12 (stereo not drawn),-1,15%[38.3 µM],-7%,27,-13%,22µM*
